Targets with a hit are over-represented here; the source holds about 7,900 in all. About 0.6% of all pairs of compound and target were hits.

UniProt P13473, sequence (P13473 whole entry, looked up): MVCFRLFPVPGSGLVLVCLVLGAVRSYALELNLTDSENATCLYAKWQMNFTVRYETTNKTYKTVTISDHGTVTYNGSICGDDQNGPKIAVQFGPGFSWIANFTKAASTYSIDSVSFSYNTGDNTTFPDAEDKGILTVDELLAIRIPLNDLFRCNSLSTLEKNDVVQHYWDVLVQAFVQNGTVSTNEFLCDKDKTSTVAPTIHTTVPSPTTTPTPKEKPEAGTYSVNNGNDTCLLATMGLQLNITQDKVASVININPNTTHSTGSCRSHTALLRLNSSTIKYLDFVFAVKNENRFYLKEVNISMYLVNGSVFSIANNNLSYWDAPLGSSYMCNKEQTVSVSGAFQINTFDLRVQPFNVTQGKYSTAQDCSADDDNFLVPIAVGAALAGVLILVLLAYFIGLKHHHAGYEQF
UniProt Q8IWA4, sequence (Q8IWA4 whole entry, looked up): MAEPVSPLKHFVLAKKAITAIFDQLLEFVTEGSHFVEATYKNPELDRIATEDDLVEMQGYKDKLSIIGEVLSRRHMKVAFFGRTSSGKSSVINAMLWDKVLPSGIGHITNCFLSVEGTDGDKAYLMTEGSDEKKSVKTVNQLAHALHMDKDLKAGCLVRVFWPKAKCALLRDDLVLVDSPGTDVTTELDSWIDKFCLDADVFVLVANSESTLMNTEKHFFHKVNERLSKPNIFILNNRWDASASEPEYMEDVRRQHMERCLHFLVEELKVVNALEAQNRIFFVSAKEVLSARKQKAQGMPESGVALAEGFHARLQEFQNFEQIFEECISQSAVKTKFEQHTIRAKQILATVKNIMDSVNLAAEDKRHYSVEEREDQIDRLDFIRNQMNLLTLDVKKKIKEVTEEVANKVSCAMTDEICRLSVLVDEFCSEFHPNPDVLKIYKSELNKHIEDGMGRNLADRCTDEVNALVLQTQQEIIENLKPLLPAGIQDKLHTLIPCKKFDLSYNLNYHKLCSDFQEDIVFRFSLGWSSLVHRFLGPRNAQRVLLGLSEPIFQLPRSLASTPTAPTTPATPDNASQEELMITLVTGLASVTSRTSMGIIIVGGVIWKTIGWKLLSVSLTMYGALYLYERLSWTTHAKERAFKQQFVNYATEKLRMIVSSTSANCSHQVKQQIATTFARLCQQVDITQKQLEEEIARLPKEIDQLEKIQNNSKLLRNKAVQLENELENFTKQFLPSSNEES
UniProt Q9H1H9, sequence (Q9H1H9 whole entry, looked up): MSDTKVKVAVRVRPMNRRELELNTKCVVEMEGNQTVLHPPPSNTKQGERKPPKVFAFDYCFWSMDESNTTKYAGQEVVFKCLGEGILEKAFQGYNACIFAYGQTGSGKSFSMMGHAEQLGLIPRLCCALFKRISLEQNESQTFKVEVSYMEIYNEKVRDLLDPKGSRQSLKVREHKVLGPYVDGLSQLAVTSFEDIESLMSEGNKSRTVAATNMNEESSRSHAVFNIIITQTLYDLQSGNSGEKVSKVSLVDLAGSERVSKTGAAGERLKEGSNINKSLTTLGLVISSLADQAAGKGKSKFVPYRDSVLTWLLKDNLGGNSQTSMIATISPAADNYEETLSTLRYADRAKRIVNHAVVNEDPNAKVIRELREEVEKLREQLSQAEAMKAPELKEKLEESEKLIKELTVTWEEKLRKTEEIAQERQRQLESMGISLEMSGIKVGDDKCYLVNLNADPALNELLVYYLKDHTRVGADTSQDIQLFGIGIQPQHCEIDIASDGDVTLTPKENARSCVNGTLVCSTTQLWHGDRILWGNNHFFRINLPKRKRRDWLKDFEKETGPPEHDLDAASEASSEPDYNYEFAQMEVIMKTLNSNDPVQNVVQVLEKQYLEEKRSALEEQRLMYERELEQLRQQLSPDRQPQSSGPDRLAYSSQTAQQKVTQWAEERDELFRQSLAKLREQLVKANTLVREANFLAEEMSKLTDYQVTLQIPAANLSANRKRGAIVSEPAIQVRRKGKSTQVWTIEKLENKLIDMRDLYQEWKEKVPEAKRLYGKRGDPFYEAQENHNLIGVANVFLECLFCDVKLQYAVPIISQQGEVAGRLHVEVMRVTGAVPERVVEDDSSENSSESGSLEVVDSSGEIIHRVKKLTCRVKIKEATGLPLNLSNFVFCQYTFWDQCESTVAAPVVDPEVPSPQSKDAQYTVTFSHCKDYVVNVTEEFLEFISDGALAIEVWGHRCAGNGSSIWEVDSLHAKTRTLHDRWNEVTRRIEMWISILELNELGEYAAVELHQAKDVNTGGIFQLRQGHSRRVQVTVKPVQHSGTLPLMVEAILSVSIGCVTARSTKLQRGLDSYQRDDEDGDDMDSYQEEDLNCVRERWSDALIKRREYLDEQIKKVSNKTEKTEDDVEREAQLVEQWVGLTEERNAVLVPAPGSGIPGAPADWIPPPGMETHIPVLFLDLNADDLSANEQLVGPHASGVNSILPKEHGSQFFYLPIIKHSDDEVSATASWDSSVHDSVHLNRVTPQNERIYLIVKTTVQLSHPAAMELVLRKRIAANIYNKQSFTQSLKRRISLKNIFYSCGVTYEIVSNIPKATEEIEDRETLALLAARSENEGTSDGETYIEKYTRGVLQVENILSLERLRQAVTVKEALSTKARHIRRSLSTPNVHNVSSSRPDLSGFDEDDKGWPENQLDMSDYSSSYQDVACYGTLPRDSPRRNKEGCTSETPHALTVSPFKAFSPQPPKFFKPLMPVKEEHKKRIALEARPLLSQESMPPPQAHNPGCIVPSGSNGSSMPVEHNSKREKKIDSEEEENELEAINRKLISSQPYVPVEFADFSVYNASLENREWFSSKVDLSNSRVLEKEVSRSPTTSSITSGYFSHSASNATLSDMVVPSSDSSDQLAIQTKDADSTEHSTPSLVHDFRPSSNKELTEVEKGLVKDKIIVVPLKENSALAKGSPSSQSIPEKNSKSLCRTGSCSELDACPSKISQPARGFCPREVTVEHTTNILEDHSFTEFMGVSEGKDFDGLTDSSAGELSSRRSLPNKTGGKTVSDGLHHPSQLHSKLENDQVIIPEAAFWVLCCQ
UniProt Q14681, sequence (Q14681 whole entry, looked up): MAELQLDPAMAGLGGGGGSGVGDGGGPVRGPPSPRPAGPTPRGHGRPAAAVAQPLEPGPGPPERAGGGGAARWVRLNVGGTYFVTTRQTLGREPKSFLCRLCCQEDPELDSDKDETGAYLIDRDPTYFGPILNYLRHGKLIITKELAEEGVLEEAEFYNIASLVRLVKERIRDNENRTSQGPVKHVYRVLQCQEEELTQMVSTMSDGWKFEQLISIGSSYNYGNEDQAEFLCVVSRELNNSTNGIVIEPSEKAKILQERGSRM
UniProt O94822, sequence (O94822 whole entry, looked up): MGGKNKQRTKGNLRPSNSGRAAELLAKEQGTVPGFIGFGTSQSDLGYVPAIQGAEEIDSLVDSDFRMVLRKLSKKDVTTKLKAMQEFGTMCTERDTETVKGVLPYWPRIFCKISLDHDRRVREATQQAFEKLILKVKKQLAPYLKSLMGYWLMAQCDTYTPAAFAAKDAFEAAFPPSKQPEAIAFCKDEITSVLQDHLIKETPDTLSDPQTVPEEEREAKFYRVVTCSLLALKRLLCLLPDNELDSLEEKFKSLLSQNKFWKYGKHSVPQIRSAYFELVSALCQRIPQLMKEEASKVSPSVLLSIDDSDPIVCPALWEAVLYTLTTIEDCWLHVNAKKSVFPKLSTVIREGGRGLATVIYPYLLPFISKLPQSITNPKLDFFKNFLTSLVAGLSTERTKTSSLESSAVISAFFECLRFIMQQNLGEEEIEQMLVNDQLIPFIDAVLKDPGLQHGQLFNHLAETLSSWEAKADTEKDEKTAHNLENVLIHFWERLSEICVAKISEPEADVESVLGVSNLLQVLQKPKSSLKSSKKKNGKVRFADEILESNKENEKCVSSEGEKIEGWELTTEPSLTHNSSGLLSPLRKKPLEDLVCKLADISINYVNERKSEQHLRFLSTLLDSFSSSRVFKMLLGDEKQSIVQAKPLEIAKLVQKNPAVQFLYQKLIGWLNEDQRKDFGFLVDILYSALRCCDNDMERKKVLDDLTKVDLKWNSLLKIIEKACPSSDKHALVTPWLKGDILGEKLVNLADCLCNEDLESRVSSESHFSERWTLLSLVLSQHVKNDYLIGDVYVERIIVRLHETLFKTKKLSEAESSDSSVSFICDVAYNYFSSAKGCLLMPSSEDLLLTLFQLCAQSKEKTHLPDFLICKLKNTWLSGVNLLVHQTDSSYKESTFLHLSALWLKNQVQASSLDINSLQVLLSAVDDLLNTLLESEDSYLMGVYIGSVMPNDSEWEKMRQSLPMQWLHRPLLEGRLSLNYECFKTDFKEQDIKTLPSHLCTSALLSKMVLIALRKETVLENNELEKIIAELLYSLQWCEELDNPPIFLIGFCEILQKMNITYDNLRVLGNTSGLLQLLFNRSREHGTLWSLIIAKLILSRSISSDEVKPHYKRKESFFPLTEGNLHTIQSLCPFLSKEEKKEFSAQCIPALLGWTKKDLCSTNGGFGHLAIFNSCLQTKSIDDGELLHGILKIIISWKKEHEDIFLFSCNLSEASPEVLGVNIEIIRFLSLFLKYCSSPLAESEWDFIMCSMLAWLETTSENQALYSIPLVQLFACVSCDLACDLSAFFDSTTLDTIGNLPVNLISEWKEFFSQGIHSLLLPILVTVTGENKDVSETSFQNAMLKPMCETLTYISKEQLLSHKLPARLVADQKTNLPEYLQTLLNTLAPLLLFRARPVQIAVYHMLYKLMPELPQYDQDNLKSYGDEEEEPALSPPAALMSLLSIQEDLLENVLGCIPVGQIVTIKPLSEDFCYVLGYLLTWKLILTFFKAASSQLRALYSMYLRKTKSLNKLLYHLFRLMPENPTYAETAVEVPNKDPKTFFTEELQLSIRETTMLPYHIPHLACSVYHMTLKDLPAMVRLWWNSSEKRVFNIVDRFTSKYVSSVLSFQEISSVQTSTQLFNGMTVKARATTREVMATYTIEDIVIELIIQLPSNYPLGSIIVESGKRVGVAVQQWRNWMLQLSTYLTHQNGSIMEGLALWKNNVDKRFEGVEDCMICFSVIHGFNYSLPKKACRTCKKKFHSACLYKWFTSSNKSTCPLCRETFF

Compound in this assay: CC1=C(SC2=C1C(=N[C@H](C3=NN=C(N32)C)CC(=O)N)C4=CC=C(C=C4)Cl)C
Description: log2 fold change, soluble protein after heating vs DMSO (PISA); higher = thermal stabilisation; K562 cells, 10 uM, 30 min; active = over 0.2 and 3.5 SD of the protein, either way, in both replicates (recomputed). The method, boiled down: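 K562 cells at 2×10^6 cells/mL were treated with 10 μM compound for 30 min. Aliquots were heated for 3 min across 48°C-58°C, pooled, and extracted in PBS with 0.5% NP-40 at 4°C; soluble protein was the supernatant after 21,000xg for 90 min. Soluble protein was quantified by TMTpro 16plex LC-MS/MS with channel sums equalised, and reported as log2 fold change in thermal stability against DMSO controls, with values from duplicates.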
Turning to KCTD2 (UniProt Q14681), the log2 fold change was -0.01 (inactive).
With MED8 isoform 2 (UniProt Q96G25), the log2 fold change was -0.053 (inactive).
Take KDM5D isoform 3 (UniProt Q9BY66): the log2 fold change was 0.086 (inactive).
KTN1 (UniProt Q86UP2): the log2 fold change is -0.012 (inactive).
In the case of IGF2BP2 (UniProt Q9Y6M1), the log2 fold change was -0.271 (inactive).
In the case of ITM2C (UniProt Q9NQX7), the log2 fold change is 0.007 (inactive).
As for MASTL (UniProt Q96GX5), the log2 fold change is 0.081 (inactive).
With LMNB2 (UniProt Q03252), the log2 fold change is 0.052 (inactive).
With KIF3A (UniProt Q9Y496), the log2 fold change is 0.039 (inactive).
As for IGF2R (UniProt P11717), the figure is 0.007 (inactive); as for MAGEA9 (UniProt P43362), -0.03 (inactive).
In the case of LONP2 (UniProt Q86WA8) it was 0.009 (inactive); in that of MFN2 (UniProt O95140), 0.038 (inactive); in that of MGST3 (UniProt O14880), 0.032 (inactive).
Consider MDN1 (UniProt Q9NU22), for which the log2 fold change was 0.041 (inactive).
As for KDM3B (UniProt Q7LBC6), the log2 fold change was 0.026 (inactive).
In the case of LRBA (UniProt P50851), the log2 fold change was 0.05 (inactive).
Turning to MAPKAPK2 (UniProt P49137), the log2 fold change was 0.064 (inactive).
With KIF13A (UniProt Q9H1H9), the log2 fold change was 0.039 (inactive).
Turning to LAMP2 (UniProt P13473), the log2 fold change is -0.006 (inactive).
In the case of MFF (UniProt Q9GZY8) it was 0.041 (inactive); in that of METTL18 (UniProt O95568), -0.027 (inactive); in that of LDLR (UniProt P01130), 0.014 (inactive).
LAMP2 isoform 2 (UniProt P13473): the log2 fold change is -0.015 (inactive).
On to LIAS (UniProt O43766), for which the log2 fold change is -0.042 (inactive).
Take MED7 (UniProt O43513): the log2 fold change was 0.029 (inactive).
LUC7L3 (UniProt O95232): the log2 fold change is -0.021 (inactive).
Consider MBLAC1 (UniProt A4D2B0), for which the log2 fold change is 0.067 (inactive).
On to INPP5B (UniProt P32019), for which the log2 fold change was 0.056 (inactive).
In the case of MCL1 (UniProt Q07820) it was 0.125 (inactive); in that of MAP2K3 isoform 3 (UniProt P46734), -0.051 (inactive); in that of LARP4B (UniProt Q92615), -0.013 (inactive).
Consider LTN1 isoform 3 (UniProt O94822), for which the log2 fold change was 0.015 (inactive).
On to LYPLA2 (UniProt O95372), for which the log2 fold change was 0.056 (inactive).
LNPEP (UniProt Q9UIQ6): the log2 fold change is 0.061 (inactive).
For MFN1 (UniProt Q8IWA4), the log2 fold change is 0.042 (inactive).
For LMBRD1 (UniProt Q9NUN5), the log2 fold change was 0.099 (inactive).
With LEMD2 (UniProt Q8NC56), the log2 fold change is 0.136 (inactive).

The values are drawn from the supplement of paper PMC10849652.
